A selection: hits, their analogues and other compounds. The true share with any hit is near 5%.
VACV mCherry inh = vaccinia inhibition (mCherry reporter) | Vaccinia virus mCherry reporter infection, fluorescence | Potency, µM (highest dose often 36.5 µM), most hits filed as inhibitors | 0.63% of 310,000 active; calls by dose curve; tested in A549 cells; note: nearly all actives have a fitted effect of over 35% in size
VACV Venus inh = inhibitors of vaccinia virus (Venus reporter); Vaccinia virus Venus reporter expression, fluorescence; Potency, µM (titrated, usually from 36.5 µM), actives largely listed as inhibitors; 0.46% of 330,000 active; AID 720580; calls by dose curve; tested in A549 cells; note: nearly all actives have a fitted effect of over 30% in size
Tb PYK inh = blocks Trypanosoma brucei pyruvate kinase; 0.12% of 410,000 active; TbPYK enzyme, Kinase-Glo Plus ATP luminescence, 45 min; Potency, µM (doses to about 76.8 µM), usual class: inhibitors; note: nearly all actives have a fitted effect of over 50% in size
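In this concentration-response screen, enzyme-free wells defined baseline while DMSO plates tracked drift. Each reaction combined TbPYK, substrate, compound and 130 uM ADP for 45 min at room temperature. Kinase-Glo Plus luminescence gave the signal.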
HCMV antiviral = human cytomegalovirus inhibition. HFF cells, HCMV-luciferase reporter, 72 h; stronger effect = lower value. activity change, negative = inhibition, % at 57.5 µM. 4.5% of 410,000 active; in the data active = activity change below about -60%; inconclusive = no clear call, values can overlap the other calls; inactive = above about -39%
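Compounds were evaluated in HFFs infected with an HCMV luciferase reporter virus (MOI 1 PFU/cell). Luciferase in lysates collected 72 h post infection served as the replication measure.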
LmPK inh = inhibitors of Leishmania mexicana pyruvate kinase. purified LmPK, Kinase-Glo ATP luminescence, 1 h. Potency, µM (top dose mostly 57.5 µM), most hits filed as inhibitors. 0.37% of 290,000 active
Target sequence (Q27686 whole entry, looked up): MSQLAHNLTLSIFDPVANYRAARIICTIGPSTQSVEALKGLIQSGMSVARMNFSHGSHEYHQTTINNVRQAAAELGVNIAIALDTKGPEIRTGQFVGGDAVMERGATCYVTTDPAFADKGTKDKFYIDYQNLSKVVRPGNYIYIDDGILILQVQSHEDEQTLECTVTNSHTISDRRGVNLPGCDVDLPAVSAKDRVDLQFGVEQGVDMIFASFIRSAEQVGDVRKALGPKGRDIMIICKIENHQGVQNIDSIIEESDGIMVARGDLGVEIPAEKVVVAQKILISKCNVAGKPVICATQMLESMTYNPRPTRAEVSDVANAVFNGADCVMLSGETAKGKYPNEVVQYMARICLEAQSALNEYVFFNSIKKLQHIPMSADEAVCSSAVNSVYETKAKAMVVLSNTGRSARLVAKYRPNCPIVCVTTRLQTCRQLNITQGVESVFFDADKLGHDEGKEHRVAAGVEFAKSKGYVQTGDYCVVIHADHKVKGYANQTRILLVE
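Pyruvate kinase activity monitored as ATP production (luciferase luminescence). Conditions: 0.1 nM enzyme, 0.5 mM PEP, 0.1 mM ADP, 1 h, RT; normalized against uninhibited and no-enzyme wells.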
Each line names hits and unclear results; the compound was inactive in the other large screens; ! = a repeat was not active. Unless noted, calls come from the whole dose curve; as a rule, active = well fitted curve in the direction sought with a large enough effect; inconclusive = small, poorly fitted or top-dose-only effect, or another doubt; inactive = no such curve, though single readings can be large; an effect the other way counts as inactive or inconclusive.

O=C(Nc1ccc(F)cc1F)C1CCN(C(=O)c2ccc(Br)cc2)CC1	HCMV antiviral inconclusive
Cc1cc(C)cc(N(CCC(=O)Nc2nnc(C3CC3)s2)S(=O)(=O)c2ccc(Cl)cc2)c1	VACV mCherry inh inconclusive, VACV Venus inh inconclusive, HCMV antiviral -61.4
CCCCc1c(-c2cccc(Cl)c2)ncn1CCc1ccccc1OC	HCMV antiviral -80 (no result: LmPK inh)
C/C(=N\NC(=O)c1ccc(O)cc1)c1ccc2c(c1)OCCO2	none (no result: VACV mCherry inh, VACV Venus inh, LmPK inh)
O=C(CSc1nncc2ccccc12)N1CCCCC1	HCMV antiviral -64
COc1ccc(/C=N/NC(=O)CNC(=O)c2ccc(S(=O)(=O)N3CCOCC3)cc2)c(OC)c1	none
CCc1cc(C(=O)NCc2c(C)ncc3c2CCN(C(=O)C2=CCCC2)C3)no1	none (no result: Tb PYK inh, HCMV antiviral, LmPK inh)
CCOC(=O)Cn1c(=O)oc2cc(S(=O)(=O)Nc3ccc(N(CC)CC)cc3C)ccc21	HCMV antiviral -77
COc1ccc(OC)c(-c2cc(C3CCN(c4ncccc4[N+](=O)[O-])CC3)[nH]n2)c1	VACV mCherry inh inconclusive, VACV Venus inh inconclusive
CC(=O)n1cc(N(C(=O)CCl)c2ccc(Cl)cc2)c2ccccc21	none (no result: VACV mCherry inh, VACV Venus inh, HCMV antiviral)
CC1CCN(C(=O)c2ccc(N3C(=O)C4CCC(C)CC4C3=O)cc2)CC1 (stereo not given)	VACV mCherry inh inconclusive
Cc1n[nH]c(=O)c2c(NC(=O)CSc3nc4ccccc4c(=O)n3CCCOC(C)C)oc(C)c12	HCMV antiviral -98
N#CC(=C(O)COC(=O)Cc1c[nH]c2ccccc12)c1nc2ccccc2[nH]1	none (no result: LmPK inh)
O=C1/C(=C/c2cccc(Br)c2)SC(=S)N1CCC(=O)N(CCO)c1ccccc1	HCMV antiviral -104 (no result: VACV mCherry inh, VACV Venus inh)
COc1ccc(-n2c(C)cc(C3=NNC(=NC4CC4)SC3)c2C)cc1	HCMV antiviral -71.3
Nc1nc(N)c2cc(Sc3cccc(C(F)(F)F)c3)ccc2n1	VACV mCherry inh 7.08µM, VACV Venus inh 5.01µM, HCMV antiviral -69.9 (no result: LmPK inh)
Cc1nn(Cc2ccc(C(=O)Nc3ccccc3F)cc2)c(C)c1Cl	Tb PYK inh inconclusive, HCMV antiviral -61.8 (no result: VACV mCherry inh, VACV Venus inh)
N#Cc1ccc(-c2ccc(OCC(=O)NCC(=O)Nc3ccc(F)c(F)c3F)cc2)cc1	HCMV antiviral -60
O=S(=O)(NCC1CN(S(=O)(=O)c2c(F)cccc2F)C1)c1ccc2c(c1)OCCO2	HCMV antiviral -62 (no result: VACV mCherry inh, VACV Venus inh, LmPK inh)
CC(C(c1ccc2c(c1)OCO2)c1c(N)n(C)c(=O)n(C)c1=O)[N+](=O)[O-] (stereo not given)	HCMV antiviral -63 (no result: VACV mCherry inh, VACV Venus inh, LmPK inh)
COc1ccccc1-c1cc(NC(C)=O)c2ncc(-c3cccc(C(F)(F)F)c3)n2c1	none (no result: LmPK inh)
Cc1cc(C(=O)CSc2nnnn2-c2ccccc2)c(C)n1-c1ccc2c(c1)OCO2	none
Cc1cccc(N2CCN(C(=O)c3ccc4c(c3)c(C)c(C)n4C)CC2C)c1 (stereo not given)	HCMV antiviral active!
N=c1c2c(-c3ccccc3)c(-c3ccccc3)n(Cc3ccco3)c2ncn1CCCN1CCOCC1	VACV Venus inh inconclusive, HCMV antiviral -97.5
Cc1cc(C)n2nc(CCCO)nc2n1	none (no result: VACV mCherry inh, VACV Venus inh)
O=C(Cc1ccc(Cl)cc1)Nc1ccc(Cl)cn1	none
CCCOc1ccc(F)cc1-c1cc(C(=O)Nc2ccc(OC)c(OC)c2)[nH]n1	none (no result: LmPK inh)
O=C(CN1CCCC1)Nc1cc(C(F)(F)F)ccc1Cl	none
O=C(CCc1nc(-c2ccccc2F)no1)Nc1ccc(Oc2ccccc2)cc1	VACV Venus inh inconclusive, HCMV antiviral -63.7 (no result: VACV mCherry inh)
CC(=O)OC1(C)CC(C)C(=O)C(C(O)CC2CC(=O)NC(=O)C2)C1 (stereo not given)	VACV mCherry inh inconclusive, VACV Venus inh 0.1µM, HCMV antiviral -105.2 (no result: LmPK inh)
O=C(Nc1ccc(Cl)cc1)Nc1nnc(-c2ccncc2)s1	HCMV antiviral -66.7
Cc1cccc(NC(=O)CSc2nc(C)c(CC(=O)c3ccc(Br)cc3)c(C)c2C#N)c1C	HCMV antiviral -79 (no result: VACV mCherry inh)
CC(C)[C@H](NC(=O)OC(C)(C)C)c1nnc(S(=O)(=O)Cc2c(F)cccc2Cl)o1	HCMV antiviral -76
COc1cc(OC)cc(C(=O)O/N=C(\N)c2ccccn2)c1	HCMV antiviral -61 (no result: VACV mCherry inh, VACV Venus inh)
CSc1ccc(S(=O)(=O)N2CCN(Cc3ccc4c(c3)OCO4)CC2)cc1	none
CC1(C(=O)NCc2ccccc2Br)CCN1Cc1csc2ccccc12 (stereo not given)	none (no result: LmPK inh)
COc1ccc(N2CCOCC2)c(NC(=O)c2ccc(Br)o2)c1	HCMV antiviral -81
CC1CCCC(C)N1C(=O)c1ccc(S(=O)(=O)NCc2ccco2)cc1 (stereo not given)	HCMV antiviral -76
COc1ccc(CNC(=O)c2ccc3c(=O)n4c(nc3c2)CCCCC4)cc1OC	HCMV antiviral -74.5 (no result: LmPK inh)
C[C@H]1Cn2cnc(C(=O)Nc3cccc(Cl)c3)c2C(=O)N1	VACV mCherry inh inconclusive, VACV Venus inh inconclusive (no result: LmPK inh)
CC(=O)Nc1sc(N/N=C/c2ccc(O)cc2)nc1-c1ccc(C)cc1	none (no result: VACV mCherry inh, VACV Venus inh)
O=C(/C=C/c1ccccc1)NC(=S)Nc1ccc(CN2CCOCC2)cc1	VACV mCherry inh inconclusive, HCMV antiviral -76
O=C1C(=O)N(CCN2CCOCC2)C(c2ccncc2)/C1=C(/O)c1ccc2c(c1)OCO2 (stereo not given)	none
COc1ccc(-c2coc3cc(O)ccc3c2=O)c(O)c1O	none (no result: Tb PYK inh, HCMV antiviral, LmPK inh)
CC(=O)N(Cc1ccc2c(c1)OCO2)C1CC(=O)N(CCc2ccccc2)C1=O (stereo not given)	none (no result: VACV mCherry inh)
Cc1cc(Nc2sc(C(=O)c3ccc(F)cc3)c(N)c2C(=O)Nc2ccc(F)cc2)ccc1Cl	VACV mCherry inh 5µM, VACV Venus inh inconclusive, HCMV antiviral -108 (no result: LmPK inh)
COc1cccc(/C=C2\SC(=S)N(CCCC(=O)N(CCO)c3ccccc3)C2=O)c1	HCMV antiviral -97 (no result: VACV mCherry inh, VACV Venus inh)
COc1cccc(C(=O)NCC2Cc3cccc(-c4ncccn4)c3O2)c1OC (stereo not given)	none (no result: Tb PYK inh, HCMV antiviral, LmPK inh)
COCCNc1nc(NCc2ccccc2)nc2ccsc12	VACV mCherry inh inconclusive, HCMV antiviral -60.7 (no result: LmPK inh)
CCCCc1c(-c2ccc(OC)cc2)ncn1CCc1ccccc1OC	VACV mCherry inh inconclusive, VACV Venus inh inconclusive, HCMV antiviral -85 (no result: LmPK inh)
COc1ccc(NC(=O)CN(C)S(=O)(=O)c2ccc3nc(C)sc3c2)cc1	none (no result: LmPK inh)
NC(=O)C1CCN(c2nc(-c3ccccc3Br)cs2)CC1	HCMV antiviral -73.7 (no result: VACV mCherry inh, VACV Venus inh, LmPK inh)
CCOC(=O)[C@H]1[C@H]2COc3cc(OC)ccc3[C@@H]2N2C(=O)c3cc(F)c(F)cc3NC(=O)[C@@]12C	none (no result: LmPK inh)
O=C(Nc1ccc(F)cc1)Nc1nnc(-c2ccncc2)s1	HCMV antiviral -94.7

Screening data deposited in PubChem by National Center for Advancing Translational Sciences (NCATS).
